Several values for one entry are separate records, joined by “and”; a condition that tells them apart may be missing. Equal values may be shown once. Records with an inconclusive call do not appear. Activity calls are given as the source filed them. Calls come from the whole dose curve; as a rule, active = well fitted activation curve with a large enough effect; inconclusive = small, poorly fitted or top-dose-only effect; inactive = no such curve, though single readings can be large or run the other way.

This passage reports activation results from PubChem BioAssay (NCATS).

Sequence of Cellular tumor antigen p53 (Homo sapiens) (P04637 whole entry, looked up): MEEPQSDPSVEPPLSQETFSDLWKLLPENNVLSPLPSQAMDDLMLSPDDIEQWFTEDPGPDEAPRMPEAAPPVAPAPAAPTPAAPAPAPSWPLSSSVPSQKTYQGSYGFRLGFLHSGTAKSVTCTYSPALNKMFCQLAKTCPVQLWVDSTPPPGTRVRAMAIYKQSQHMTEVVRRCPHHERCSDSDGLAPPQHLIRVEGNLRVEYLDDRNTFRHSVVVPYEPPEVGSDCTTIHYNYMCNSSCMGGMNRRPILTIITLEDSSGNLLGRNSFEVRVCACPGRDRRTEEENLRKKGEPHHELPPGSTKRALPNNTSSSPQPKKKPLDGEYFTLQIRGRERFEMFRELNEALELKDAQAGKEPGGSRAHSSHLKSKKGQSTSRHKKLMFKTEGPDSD

This experiment addresses Cellular tumor antigen p53 (Homo sapiens) (UniProt P04637). In words: Primary qHTS for small molecule compounds that upregulate eGFP-tagged delta133p53alpha (in N-terminal) cells. (AID 2060322).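 Note: series mostly up to about 56 µM; 0% = DMSO vehicle and 100% = reference activator; nearly all actives have a fitted effect of over 75% in size.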 The note with it: NCI-H358 eGFP-delta133p53alpha fluorescence, 24 h; activation: active compounds read high. The essentials: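 NCI-H358 cells pre-induced 24 h with 10 ng/ml doxycycline to express N-terminal eGFP-delta133p53alpha, then dosed 24 h at 37C without doxycycline; fixed, Hoechst-stained, GFP intensity by laser scanning cytometry, normalized to DMSO (0%) and 57.5 uM 5-azacytidine (100%).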
On the technique in general: Quantitative high-throughput screening tests each substance at several concentrations.
Take `Cc1ncc2n1-c1ccc(Cl)cc1C(c1ccccc1F)=NC2`: the activation is -27.7% (inactive).
Turning to `CC(C)NC(C)C`, the activation was -1.69% (inactive).
Regarding `Oc1ccccc1-c1ccccc1`, the activation is 10% (inactive).
The figure for `O=[N+]([O-])c1cc([N+](=O)[O-])c2ccccc2c1` is -5.02% (inactive); for `c1cc2ccc3cccc4ccc(c1)c2c34` it is 0% (inactive); for `C[C@](O)(CS(=O)(=O)c1ccc(F)cc1)C(=O)Nc1ccc(C#N)c(C(F)(F)F)c1` it is -4.55% (inactive).
As to `O=C(O)c1ccnc2cc(C(OCCN3CCC(F)(F)CC3)c3ccccc3Cl)[nH]c12` (centres undefined), the activation is -26.8% (inactive).
In the case of `COC[C@H]1OC(=O)c2coc3c2[C@@]1(C)C1=C(C3=O)[C@@H]2CC[C@H](O)[C@@]2(C)C[C@@H]1OC(C)=O`, the activation was 13.2% (inactive).
The figure for `C[C@@H]1CC[C@H]2[C@@H](C)C(=O)O[C@@H]3O[C@@]4(C)CC[C@H]1[C@]32OO4` is 5.37% (inactive); for `CCN(CC)CCN1C(=O)CN=C(c2ccccc2F)c2cc(Cl)ccc21` it is 11.9% (inactive).
The figure for `C[C@@H]1CN(C2CCC(C#N)(c3ccc(F)cc3)CC2)CC[C@]1(C(=O)O)c1ccccc1` (some centres undefined) is 10.7% (inactive); for `CCCCCCC(=O)CCCCCC/C=C/C[C@@H](O)[C@H](O)[C@@](N)(CO)C(=O)O` it is 5.86% (inactive); for `C=CCN1CC[C@]23CCCC[C@H]2[C@H]1Cc1ccc(O)cc13` it is -6.69% (inactive).
In the case of `COP(=S)(OC)Oc1ccc(S(N)(=O)=O)cc1` it was -28.8% (inactive); in that of `c1ccc2c(c1)Nc1ccccc1S2`, 13% (inactive) and 14.2% (inactive); in that of `CC(C)(O)C(Cl)(Cl)Cl`, -9.6% (inactive).
With `NC(=O)OCCCc1ccccc1`, the activation was -0.565% (inactive).
Regarding `CC#C[C@]1(O)CC[C@H]2[C@@H]3C[C@H](C)C4=CC(=O)CC[C@]4(C)[C@H]3CC[C@@]21C`, the activation was -4.18% (inactive).
The figure for `Cn1cnc(CCN)c1` is -2.51% (inactive); for `Sc1ccccc1Cl` it is -0.837% (inactive); for `CC(CC(C#N)(c1ccccc1)c1ccccc1)N(C)C` (centres undefined) it is 24.3% (inactive).
In the case of `O=C(O)COc1nc(Cl)c(Cl)cc1Cl` it was 6.21% (inactive).
As for `N#C/C(=C/c1ccc(O)c(O)c1)C(N)=S`, the activation is -33.2% (inactive).
The figure for `CNC(C)Cc1ccc2c(c1)OCO2` (centres undefined) is 17.5% (inactive).
